# Measured values as given in PubChem BioAssay AID1053126 (Broad Institute, 2014).
# Potency and affinity values are given separately. Calls of active or inactive are those of the source.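 How the source made its calls: active means cell killing with a fitted half-effect concentration at or below twice the top valid dose; inconclusive means flat curve with 30 to 70 percent drop, or poor fit; inactive means the rest.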
# Experiment: HEK293T cell cytotoxicity, dose response, cytotoxicity control, ATP luminescence, cherry-pick, set 6 (AID 1053126)
# Conditions: HEK293T viability, CellTiter-Glo ATP luminescence, 72 h; series mostly up to 26 µM
row,Compound,outcome
1,CCc1nc(SCC(=O)c2ccccc2)c2ccccc2n1,inactive
2,COc1ccc(C(=O)c2sc3nc(-c4ccc(OC)cc4)ccc3c2N)cc1,inactive
3,CCC(=O)N1C(C(=O)NCc2ccc(OC)cc2)CSC1c1ccc(OC)cc1 (centres undefined),inactive
4,Clc1ccccc1C1=CC(c2ccco2)n2ncnc2N1 (centres undefined),inactive
5,O=c1c2ccccc2n(CC(O)CN2CCCCC2)c2ccccc12 (centres undefined),inactive
6,O=C(Cc1csc(-c2ccccc2)n1)NCc1ccccc1F,inactive
7,CSc1ccc(Cn2c(C)c(C(=O)NCc3cccc(Cl)c3)sc2=O)cc1,inactive
8,CN(C)/C=C/C(=O)c1c(F)cccc1F,inactive
9,N#Cc1c(NCCCO)nc(NCc2ccccc2)c2c1CCN(Cc1ccccc1)C2,inactive
10,COc1cc(C2C3=C(CC(C)(C)CC3=O)N(C)C3=C2C(=O)CC(C)(C)C3)cc(Br)c1O,inactive
11,CN1CCc2c(sc(NC(=O)Cc3ccccc3)c2C#N)C1,inactive
12,Cn1c(=N)c(S(=O)(=O)c2ccccc2)cc2c(=O)n3ccccc3nc21,inactive
13,Cc1ccc(-c2nc3ccsc3c(=O)[nH]2)cc1,inactive
14,Nn1c(SCC(=O)N2CCCC2)nnc1-c1cccs1,inactive
15,CCCCCCc1cc2cc(S(=O)(=O)c3ccc(C)cc3)c(=O)oc2cc1O,inactive
16,N#C/C(=C\c1ccco1)C(=O)Nc1cccc2ncccc12,inactive
17,Cc1ccc(-n2nnnc2CNC(=O)C(=O)c2c[nH]c3ccccc23)cc1C,inactive
18,CSCCC1(C(=O)O)NC(c2ccccc2O)C2C(=O)N(C(C)C)C(=O)C21 (centres undefined),inactive
19,CC(C)OCCCn1c(=N)c(C(N)=S)cc2c(=O)n3ccccc3nc21,inactive
